The sample as a whole holds a higher share of hits than the screen did.
Methyltransferases: Primary Screen for Target Class Profiling of Small Molecule Inhibitors of Methyltransferases | calls only at 40 µM | purified enzyme, MTase-Glo SAH luminescence; active compounds read low | AID 1745853, 2022 | 25,000 tested, 3.9% active; call rule not given here
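Each enzyme was reacted with SAM and its substrate, with compounds tested once at 40 uM; SAH formed was read by MTase-Glo luminescence.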
* = called active by the depositor; ! = not confirmed by another sample. On the % scale 0 is the no-effect control and ±100 the full control effect.

What do the screens show for `COc1ccc(-c2nc3ccccc3[nH]2)cc1`?
Methyltransferases: active

Results for CC1(C(=O)NC2CCCCCC2)Cn2c(cc3occc32)C(=O)N1CCN1CCCC1 (stereo unspecified) ?
Methyltransferases: inactive

What do the screens show for `COC(=O)c1cc2n(n1)CC(C)(C(=O)NC1CCCCCC1)N(c1cccc(F)c1)C2=O` (stereo unspecified)?
Methyltransferases: inactive

What do the screens show for `COc1cccc(Cn2nc3n(CC(C)C)c(=O)c4ccc(C(=O)NCC(C)C)cc4n3c2=O)c1`?
Methyltransferases: inactive

How did Cc1ccccc1CNC(=O)C1(C)Cc2ccccc2C(=O)N1Cc1cccc(Cl)c1 (stereo unspecified) do in these assays?
Methyltransferases: inactive

How did COc1cccc(N2C(=O)NC(=NC3CCCC3)C23CCN(Cc2ccccc2)C3)c1 (stereo unspecified) do in these assays?
Methyltransferases: inactive

What do the screens show for `COc1ccc(-c2cc3n(n2)CC(C)(C(=O)NC2CCCCC2)N(Cc2cccnc2)C3=O)cc1` (stereo unspecified)?
Methyltransferases: inactive

How did Nc1ncnc2c1c(-c1ccc(Oc3ccccc3)cc1)nn2[C@@H]1CCCNC1 do in these assays?
Methyltransferases: active

What do the screens show for `Cc1ccc(Cn2c(=O)c3ccccc3n3c(CCC(=O)NCCC4=CCCCC4)nnc23)cc1`?
Methyltransferases: inactive

What do the screens show for `CCC1CCCCN1S(=O)(=O)c1ccc2c(c1)n(C)c(=O)n2C` (stereo unspecified)?
Methyltransferases: inactive

What do the screens show for `CC(C)CCn1c(=O)c2ccccc2n2c(SCC(=O)NCc3ccc(Cl)cc3)nnc12`?
Methyltransferases: inactive

Results for Cc1cc(C)c(NS(=O)(=O)c2ccc3[nH]c4c(c3c2)CCCC4)c(C)c1 ?
Methyltransferases: inactive

Results for COc1cccc(S(=O)(=O)N2CCC(n3c(C)cnc3C3CCOCC3)CC2)c1 ?
Methyltransferases: inactive

How did CCc1ccc(CNC(=O)c2ncn3c2C(=O)N(C2CC2)C(C)(C(=O)NCc2ccccc2Cl)C3)cc1 (stereo unspecified) do in these assays?
Methyltransferases: inactive

Results for O=C(Nc1ccc2c(c1)OCCO2)N1CC(c2nc(CCOCC3CC3)no2)C1 ?
Methyltransferases: inactive

Results for CC1(C(=O)NC2CCCCC2)Cn2c(ccc2-c2ccccc2)C(=O)N1Cc1ccccc1Cl (stereo unspecified) ?
Methyltransferases: inactive

Results for Cc1ccc(C)c(-c2cc(C(F)(F)F)nn2-c2ccc(S(N)(=O)=O)cc2)c1 ?
Methyltransferases: active

Results for NC(=O)c1cccc2[nH]c(-c3ccc(C4CCCN4)cc3F)nc12 (stereo unspecified) ?
Methyltransferases: active

How did CCc1ccc(CNC(=O)C(C)n2ccc3cc(S(=O)(=O)N4CCCC4)ccc32)cc1 (stereo unspecified) do in these assays?
Methyltransferases: inactive

How did COc1ccccc1CCNC(=O)c1cc2n(n1)CC(C)(C(=O)NC1CCCCCC1)N(C)C2=O (stereo unspecified) do in these assays?
Methyltransferases: inactive

What do the screens show for `CC(C)CNC(=O)c1ccc2c(=O)n(C)c3nn(Cc4ccccc4F)c(=O)n3c2c1`?
Methyltransferases: inactive

What do the screens show for `CN(C)c1cc(N2CCCC(NC(=O)C3CCC3)C2)ncn1` (stereo unspecified)?
Methyltransferases: inactive

Results for CC1CCC(NC(=O)C2(C)Cn3c(cc4sccc43)C(=O)N2CCCc2ccccc2)CC1 (stereo unspecified) ?
Methyltransferases: inactive

What do the screens show for `CCOCCCNc1nc2c(S(=O)(=O)c3ccc(C)c(C)c3)nnn2c2ccc(Cl)cc12`?
Methyltransferases: inactive

How did O=c1c2ccccc2n2c(-c3ccccc3)nnc2n1Cc1ccc(F)cc1 do in these assays?
Methyltransferases: inactive

How did Cc1cc(NC(=O)NCCN2CCC(O)(Cc3ccccc3)CC2)c2ccccc2n1 do in these assays?
Methyltransferases: active

Results for OC[C@H]1O[C@@H](OC[C@H]2O[C@@H](OC/C=C/c3ccccc3)[C@H](O)[C@@H](O)[C@@H]2O)[C@@H](O)[C@@H]1O ?
Methyltransferases: inactive

What do the screens show for `COc1ccc(CCO[C@@H]2O[C@H](CO[C@@H]3OC[C@H](O)[C@H](O)[C@H]3O)[C@@H](O)[C@H](O)[C@H]2O)cc1`?
Methyltransferases: active

What do the screens show for `CCOC(=O)c1cc2n(n1)CC(C)(C(=O)NCCC(C)C)N(c1ccc(C)cc1C)C2=O` (stereo unspecified)?
Methyltransferases: inactive

How did C[C@]12CC[C@@H]3c4ccc(O)c(O)c4CC[C@H]3[C@@H]1CCC2=O do in these assays?
Methyltransferases: active

How did Fc1ccc2c(CCNCc3cccc(OCC(F)(F)C(F)F)c3)c[nH]c2c1 do in these assays?
Methyltransferases: active

What do the screens show for `CCN1CCN(S(=O)(=O)c2cc(-c3nnc(-c4ccccc4)o3)ccc2OC)CC1`?
Methyltransferases: inactive

What do the screens show for `C/C(=N\N=C(N)N)c1cc(NC(=O)CCCCCCCCC(=O)Nc2cc(/C(C)=N/N=C(N)N)cc(/C(C)=N/N=C(N)N)c2)cc(/C(C)=N/N=C(N)N)c1`?
Methyltransferases: active

Results for CCOc1ccc(N2C(=O)c3c(C(=O)OC)ncn3CC2(C)C(=O)NCc2ccccc2)cc1 (stereo unspecified) ?
Methyltransferases: inactive

What do the screens show for `O=c1cc(-c2ccccc2)oc2c(O)c(O)ccc12`?
Methyltransferases: inactive

How did CNCc1ccc(-c2[nH]c3cc(F)cc4c3c2CCNC4=O)cc1 do in these assays?
Methyltransferases: active!

Results for CN(C)c1ccc(NC(=O)NS(=O)(=O)c2ccc(Cl)cc2)cc1 ?
Methyltransferases: active

How did C=C1C(=O)OC2C3=C(C)C(=O)CC3C(C)CC(O)C12 (stereo unspecified) do in these assays?
Methyltransferases: inactive

How did CN(CC(=O)N1CCC(Cc2ccccc2)CC1)S(=O)(=O)c1ccc2[nH]c3c(c2c1)CCCC3 do in these assays?
Methyltransferases: inactive

What do the screens show for `CCOC(=O)Cc1ccc(NC(=O)N2CCn3c(C)ccc3C2C(C)C)cc1` (stereo unspecified)?
Methyltransferases: inactive

Results for CCCN1C(=O)c2c(C(=O)NCc3ccco3)ncn2CC1(C)C(=O)NCCC(C)C (stereo unspecified) ?
Methyltransferases: inactive

How did CC(C)CCNC(=O)C1c2c(n(C)c3ccccc23)SCC(=O)N1c1ccc(F)cc1 (stereo unspecified) do in these assays?
Methyltransferases: inactive

How did CN(C)c1ccc(Nc2c3ccc(NC(=O)CCN4CCCC4)cc3nc3cc(NC(=O)CCN4CCCC4)ccc23)cc1 do in these assays?
Methyltransferases: active

Results for Cc1ccc(CNS(=O)(=O)c2ccc3[nH]c(=O)[nH]c3c2)cc1 ?
Methyltransferases: inactive

What do the screens show for `CC1(C(=O)NC2CCCCCC2)Cn2c(cc3occc32)C(=O)N1Cc1cccs1` (stereo unspecified)?
Methyltransferases: inactive

Results for CCOCCCN1C(=O)c2c(NC(C)=O)c3cc(F)ccc3n2CC1(C)C(=O)NC1CCCCC1 (stereo unspecified) ?
Methyltransferases: inactive

How did Cc1ccc(C(=O)Cn2nc3n(Cc4ccccc4)c(=O)c4ccc(C(=O)NC(C)C)cc4n3c2=O)cc1 do in these assays?
Methyltransferases: inactive

How did Cc1ccc(Cn2c(=O)c3ccccc3n3c(SCC(=O)Nc4ccc(C)cc4C)nnc23)cc1 do in these assays?
Methyltransferases: inactive

Results for CC(C)OCCCNC(=O)c1ccc2c(=O)[nH]c3c(C(=O)NC4CCCC4)sc(=S)n3c2c1 ?
Methyltransferases: inactive

What do the screens show for `COc1ccc(N(C(=O)c2ccc(Cl)cc2)S(=O)(=O)c2ccc3c(c2)n(C)c(=O)n3C)cc1`?
Methyltransferases: inactive

Screening results (PubChem)
